Results: PubChem BioAssay
Activity calls are given as the source filed them.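 The calls were made as follows, unless noted: active = visually confirmed hit in the image check and inhibition above 20%; inconclusive = visually confirmed hit but inhibition not above 20%; inactive = no visual hit in the image check.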

What was measured:
[1] = inhibitors of TNFa-induced NFkB p65 translocation, primary screen, imaging, HUVEC, MLSMR starter and 10KST1 sets (AID 438;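 active = inhibition above 20% together with a positive visual image hit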;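 also: compound added about 3h40 before a 20 min TNFalpha stimulation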;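 as to inhibition: signal is the nuclear over cytoplasmic p65 intensity ratio per well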); conditions: HUVEC TNFa-induced p65 nuclear translocation; cell count: measured here: nuclei count (cytotoxicity indicator), at 2.08 µM; inhibition: at 2 µM, stronger effect = higher value, 0% TNFa-plus-vehicle, 100% no-TNFa wells
[2] = inhibitors of mutant huntingtin aggregation, primary screen, imaging, exon1htt(103Q)mCFP cells, high-content imaging (AID 483;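 active = visual image review flags a hit and inhibition of aggregation exceeds 20%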;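 also: compound exposure lasted 3 days before fixation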;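 as to nuclei count: percent of the per-plate median nuclei count of sample wells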); conditions: exon1htt(103Q)mCFP cell line, aggregate imaging, at 2 µM; inhibition of aggregation: stronger effect = higher value; nuclei count: measured here: cell count, toxicity
[3] = inhibitors of E-selectin induction by TNFa, primary screen, imaging, HUVEC, immunofluorescence, MLSMR starter and 10KST1 sets (AID 487); conditions: HUVEC TNFalpha-induced E-selectin immunofluorescence imaging, at 2 µM; inhibition: stronger effect = higher value; nuclei count: measured here: cell number, toxicity;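 as to inhibition: signal is fraction of cell area covered by stained E-selectin grains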;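 as to nuclei count: 100% = median nuclei count of all wells on the same plate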
[4] = biological target: Voltage-gated potassium channel subunit beta-2 (Rattus norvegicus) (UniProt P62483); experiment: KvBeta enzyme negative modulators, primary screen, biochemical, NADPH fluorescence (AID 622;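 active = fluorescence slope higher than the sample average by over 3 SD, cut at about -0.22 in these data, passing the limit was not always enough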;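 also: slope of raw intensity against log time taken from 70 to 1610 s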); conditions: recombinant KvBeta, 4-cyanobenzaldehyde reduction, at 10 µM, stronger effect = higher value
[5] = biological target: Voltage-gated potassium channel subunit beta-2 (Rattus norvegicus) (UniProt P62483); experiment: KvBeta positive modulators, primary screen, biochemical, NADPH fluorescence (AID 623;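 active = NADPH fluorescence slope more negative than the mean of all samples by about 3 SD, 99.7% confidence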;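 also: fluorescence intensity change per second fitted from 20 to 320 s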); conditions: Recombinant KvBeta, NADPH fluorescence decrease slope, 10 min; at 10 µM; stronger effect = lower value
[6] = biological target: Alpha-2C adrenergic receptor (Homo sapiens) (UniProt P18825); experiment: modulators of alpha2C/GIRK thallium flux, primary screen, cell-based, HEK293 alpha2C/GIRK1/2 (AID 624;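 active = fluorescence slope after compound addition differing from the mean of all screened samples at 99.7% confidence, in either direction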;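 also: slope of fluorescence ratio to pre-addition baseline per second over 15 to 24 s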); conditions: thallium flux BTC fluorescence, at 10 µM, actives lie on both sides
[7] = inhibitors of Sendai virus-induced IRF3 signaling, primary screen, TLR/RLR signaling modifier project, cell-based, Sendai virus stimulus, luciferase, 10K MLSCN set (AID 602276;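 active = inhibition at or above 50% at 10 µM; inactive = inhibition below 50%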;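 also: firefly luciferase from ISG56 promoter only with Renilla not read in this screen; 0% = Sendai virus plus DMSO and 100% = medium plus DMSO without virus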); conditions: HEK293 RL24 IRF3 luciferase reporter, at 10 µM, stronger effect = higher value
[8] = inhibitors of poly I:C-induced TLR3 signaling, primary screen, cell-based, poly I:C stimulus, luciferase, 10K MLSCN set (AID 602277;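 active = inhibition of the reporter signal at or above 50%; inactive = inhibition below 50%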); conditions: HEK293-TLR3 RL24 IRF3 luciferase reporter, at 10 µM, stronger effect = higher value

Chain of Alpha-2C adrenergic receptor (Homo sapiens) (P18825 whole entry, looked up): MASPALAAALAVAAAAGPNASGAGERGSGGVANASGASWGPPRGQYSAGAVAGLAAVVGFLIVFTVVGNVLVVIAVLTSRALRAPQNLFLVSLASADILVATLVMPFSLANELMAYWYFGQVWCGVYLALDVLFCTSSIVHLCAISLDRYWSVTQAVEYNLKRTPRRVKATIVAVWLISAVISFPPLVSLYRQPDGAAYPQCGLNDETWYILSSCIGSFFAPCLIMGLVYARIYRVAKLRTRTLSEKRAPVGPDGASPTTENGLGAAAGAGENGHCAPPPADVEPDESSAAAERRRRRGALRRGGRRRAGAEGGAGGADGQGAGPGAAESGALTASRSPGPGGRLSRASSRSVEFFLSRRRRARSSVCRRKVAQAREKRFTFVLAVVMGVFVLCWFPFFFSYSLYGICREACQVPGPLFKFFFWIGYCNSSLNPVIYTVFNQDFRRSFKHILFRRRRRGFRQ
Chain of Voltage-gated potassium channel subunit beta-2 (Rattus norvegicus) (P62483 whole entry, looked up): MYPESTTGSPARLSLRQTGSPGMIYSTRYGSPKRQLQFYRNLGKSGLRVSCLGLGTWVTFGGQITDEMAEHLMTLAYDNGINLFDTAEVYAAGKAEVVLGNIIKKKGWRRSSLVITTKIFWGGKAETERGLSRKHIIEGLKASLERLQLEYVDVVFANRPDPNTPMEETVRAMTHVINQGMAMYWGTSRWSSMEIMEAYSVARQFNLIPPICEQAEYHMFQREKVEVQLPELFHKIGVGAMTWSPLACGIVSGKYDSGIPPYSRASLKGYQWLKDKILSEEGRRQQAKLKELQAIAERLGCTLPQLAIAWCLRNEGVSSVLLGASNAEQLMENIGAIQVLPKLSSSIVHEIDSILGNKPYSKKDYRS

SMILES	cell count [1]	inhibition [1]	inhibition of aggregation [2]	nuclei count [2]	inhibition [3]	nuclei count [3]	fluorescence slope [4]	NADPH fluorescence slope [5]	slope [6]	inhibition [7]	inhibition [8]
Cc1c(NC(=O)CCc2ccc(S(=O)(=O)N3CCOCC3)cc2)c(=O)n(-c2ccccc2)n1C	575	4.1% (inactive)	-26.2% (inactive)	119%	-86.1% (inactive)	112%	-0.527 (inactive)	-1.9e-05 (inactive)	0.00736 (inactive)	-8.63% (inactive)	5.48% (inactive)
O=C1C(Cl)=C(N2CCCCC2)C(=O)N1c1ccccc1Cl	450	4.4% (inactive)	-0.8% (inactive)	105%	-57.1% (inactive)	126%	-0.465 (inactive)	-0.000114 (inactive)	0.00518 (inactive)	16.8% (inactive)	24.8% (inactive)
Oc1ccc2ccccc2c1CN1CCN(c2ccccc2F)CC1	564	2.2% (inactive)	7.8% (inactive)	107%	9.5% (inactive)	111%	-0.574 (inactive)	-3.4e-05 (inactive)	0.00592 (inactive)	9.17% (inactive)	26.6% (inactive)
Cc1ccc2c(c1)N(CC(=O)N1CCCCC1c1cccnc1)C(=O)CO2 (stereo not drawn)	442	2.2% (inactive)	4.1% (inactive)	104%	-48.3% (inactive)	104%	-0.345 (inactive)	-6.9e-05 (inactive)	0.0057 (inactive)	-2.12% (inactive)	17.4% (inactive)
CCCCn1c(SCC(=O)N2CC(=O)Nc3ccccc32)nnc1-c1ccoc1C	494	-7.7% (inactive)	15.6% (inactive)	114%	-146% (inactive)	174%	-0.534 (inactive)	-3.6e-05 (inactive)	0.00478 (inactive)	13.2% (inactive)	19.3% (inactive)
CN(C)c1nc(SCCOC(=O)c2ccccc2)nc(N(C)C)n1	775	-4.7% (inactive)	-21.8% (inactive)	118%	-45.1% (inactive)	102%	-0.385 (inactive)	2.1e-06 (inactive)	0.00433 (inactive)	8.47% (inactive)	11.2% (inactive)
c1ccc(CN2CCN(CCCNc3ccc4nnc(-c5ccccc5)n4n3)CC2)cc1	485	-5.5% (inactive)	13.8% (inactive)	10.8%	-67.5% (inactive)	102%	-0.63 (inactive)	-1.7e-05 (inactive)	0.00645 (inactive)	-3.46% (inactive)	-17.8% (inactive)
O=C(c1ccc2c(c1)c(=O)oc1ccccc12)N1CCCCC1	206	0.3% (inactive)	15.8% (inactive)	87.8%	19.4% (inactive)	90.7%	-0.363 (inactive)	1.9e-05 (inactive)	0.00354 (inactive)	-50.7% (inactive)	-130% (inactive)
CSc1nc(=NC(C)=O)ss1	723	-18.1% (inactive)	-0.1% (inactive)	106%	22.2% (inactive)	110%	-0.528 (inactive)	-5.6e-05 (inactive)	0.00608 (inactive)	4% (inactive)	8.14% (inactive)
COc1ccc2nc(N3CCC(C)CC3)c(C#N)cc2c1	380	7.3% (inactive)	-10.6% (inactive)	108%	-59.3% (inactive)	66.6%	-0.587 (inactive)	-9e-06 (inactive)	0.00372 (inactive)	-48.2% (inactive)	-170% (inactive)
COc1ccc(C2CC(c3cccc(C)c3)n3ncnc3N2)cc1 (stereo not drawn)	595	5.1% (inactive)	0% (inactive)	97.8%	4% (inactive)	111%	-0.569 (inactive)	1.9e-05 (inactive)	0.00625 (inactive)	-16.2% (inactive)	2.59% (inactive)
CSc1cccc(NS(=O)(=O)c2ccccc2)c1	420	-1.4% (inactive)	-3.4% (inactive)	99.5%	-38% (inactive)	106%	-0.283 (inactive)	-2.2e-05 (inactive)	0.00527 (inactive)	9.48% (inactive)	27.9% (inactive)
C=CC(O)(C#CCN(CC)CC)c1ccccc1 (stereo not drawn)	740	-36% (inactive)	-18.5% (inactive)	107%	-53.6% (inactive)	110%	-0.596 (inactive)	-5e-05 (inactive)	0.0061 (inactive)	4.67% (inactive)	11.4% (inactive)
CCOC(=O)CN(C(=O)CSc1nnc(-c2ccncc2)n1CCCN(C)C)c1ccccc1	570	-11.3% (inactive)	12.2% (inactive)	89.1%	-14.2% (inactive)	92.8%	-0.615 (inactive)	-1.7e-05 (inactive)	0.00606 (inactive)	14.2% (inactive)	30.4% (inactive)
CC(=O)N(CCN(C(C)=O)c1ccccc1)c1ccccc1	448	-1.1% (inactive)	4% (inactive)	80.2%	12.5% (inactive)	88.5%	-0.454 (inactive)	7e-05 (inactive)	0.00518 (inactive)	13.8% (inactive)	17.2% (inactive)
COC(=O)C1=C(C)Nc2nnnn2C1c1cccs1 (stereo not drawn)	536	-8.8% (inactive)	-0.9% (inactive)	107%	-19.9% (inactive)	62.5%	-0.599 (inactive)	-6.8e-05 (inactive)	0.0058 (inactive)	4.45% (inactive)	20.5% (inactive)
CCOC(=O)c1sc2nc(NC(=O)C(C)(C)C)sc2c1C	600	16.7% (inactive)	-3.3% (inactive)	112%	-25.6% (inactive)	104%	-0.496 (inactive)	-2.5e-05 (inactive)	0.00604 (inactive)	-20.5% (inactive)	-150% (inactive)
O=[n+]1cc(-c2ccc(F)cc2)n([O-])c2c1CCC2	391	6.5% (inactive)	8.8% (inactive)	103%	-70% (inactive)	108%	-0.587 (inactive)	3.3e-05 (inactive)	0.00589 (inactive)	5.02% (inactive)	15.4% (inactive)
O=c1cc(CSc2ccccn2)c2ccccc2[nH]1	446	1.4% (inactive)	9.1% (inactive)	74.9%	-59.6% (inactive)	128%	-0.578 (inactive)	-3e-05 (inactive)	0.00572 (inactive)	10.1% (inactive)	18.8% (inactive)
c1cn2cc(CSC3CCCCC3)nc2s1	641	11% (inactive)	12.1% (inactive)	107%	-53.3% (inactive)	140%	-0.585 (inactive)	-4.6e-05 (inactive)	0.00605 (inactive)	-32.1% (inactive)	-53% (inactive)
O=S(=O)(c1ccc(Oc2ccc(-c3nnco3)cc2)nc1)N1CCC(Cc2ccccc2)CC1	396	-10.6% (inactive)	-26.7% (inactive)	102%	-1% (inactive)	108%	-0.508 (inactive)	-5e-05 (inactive)	0.00554 (inactive)	1.05% (inactive)	5.84% (inactive)
CCN(Cc1cc2cc(OC)ccc2[nH]c1=O)C(=O)c1ccncc1	458	-1% (inactive)	-12.3% (inactive)	111%	-34.1% (inactive)	198%	-0.498 (inactive)	4.7e-05 (inactive)	0.00638 (inactive)	13.5% (inactive)	20.1% (inactive)
CC1=CC2=C(OC1N(C)C)c1cccc3cccc(c13)C2=O (stereo not drawn)	277	23.4% (active)	3.4% (inactive)	96.5%	46.7% (inactive)	100%	-0.493 (inactive)	2e-06 (inactive)	0.00351 (inactive)	5.12% (inactive)	-3.5% (inactive)
Cc1ccc(S(=O)(=O)N2CCC(C(=O)N3CCC[C@H]3C(=O)NCc3ccccc3)CC2)cc1	340	3.6% (inactive)	-6.4% (inactive)	108%	-35% (inactive)	133%	-0.453 (inactive)	8.3e-05 (inactive)	0.00735 (inactive)	13.5% (inactive)	23.1% (inactive)
CC(O)CN1C(=O)C(CC(=O)Nc2ccc(Cl)cc2)SC1=Nc1ccccc1 (stereo not drawn)	671	-3.9% (inactive)	-11.8% (inactive)	119%	-16.8% (inactive)	116%	-0.453 (inactive)	-0.000376 (inactive)	0.00536 (inactive)	2.35% (inactive)	11.1% (inactive)
CC(C)CCNC(=O)C(c1cccs1)N(CC1CCCO1)C(=O)Cn1nnc2ccccc21 (stereo not drawn)	642	8.8% (inactive)	3.2% (inactive)	85.4%	-132% (inactive)	97.1%	-0.451 (inactive)	-5.1e-05 (inactive)	0.00299 (inactive)	10.3% (inactive)	35.6% (inactive)
NCc1cccc(-n2cccn2)c1	680	-8.9% (inactive)	1.2% (inactive)	96.4%	-25.7% (inactive)	115%	-0.622 (inactive)	4.5e-06 (inactive)	0.00555 (inactive)	-6.32% (inactive)	6.04% (inactive)
O=S(=O)(NCc1cn2ccccc2n1)c1cc(F)ccc1F	282	4.3% (inactive)	19.7% (inactive)	78.5%	9.5% (inactive)	88.5%	-0.287 (inactive)	-5.3e-05 (inactive)	0.00441 (inactive)	-0.696% (inactive)	8.79% (inactive)
